Source: PubChem BioAssay (National Center for Advancing Translational Sciences (NCATS))
GPR32 ag: qHTS for Agonists of Human Resolvin D1 Receptor DRV1; activation, % at 76.9 µM; 2.5% of 48,000 active; Probable G-protein coupled receptor 32 (Homo sapiens), O75388; CHO-K1 GPR32 beta-arrestin PathHunter luminescence, 90 min; zero percent set by DMSO-only wells;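 active means activation of at least 60% and not above a set upper limit, about 1 call in 100 departs from these limits; inconclusive means activation of 40% to 60%, or above that upper limit; inactive means activation under 40%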; further: 0% is about no effect
Target sequence (O75388 whole entry, looked up): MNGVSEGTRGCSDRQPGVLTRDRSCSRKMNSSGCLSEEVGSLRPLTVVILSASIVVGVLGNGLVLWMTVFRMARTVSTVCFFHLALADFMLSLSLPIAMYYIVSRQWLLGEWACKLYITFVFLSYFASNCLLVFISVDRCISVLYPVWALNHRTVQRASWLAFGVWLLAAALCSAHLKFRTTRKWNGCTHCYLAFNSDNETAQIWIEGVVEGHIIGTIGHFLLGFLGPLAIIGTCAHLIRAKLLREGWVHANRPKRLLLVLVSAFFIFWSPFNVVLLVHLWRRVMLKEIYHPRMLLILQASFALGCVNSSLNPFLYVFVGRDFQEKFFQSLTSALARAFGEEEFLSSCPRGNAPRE
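Engineered CHO-K1 line co-expressing GPR32-ProLink and EA-beta-arrestin. Compound treatment lasted 90 min at 37 °C. Luminescence was recorded after 1 h with substrate at ambient temperature, relative to DMSO basal wells.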
p53null 32C tox: qHTS Screen for Compounds that Selectively Target Cancer Cells with p53 Mutations: Cytotoxicity of p53 Null Cells at the Permissive Temperature. 0.62% of 55,000 active. AID 903, 2007. Potency, µM (titrated, usually from 46.1 µM), inactives show at the highest dose activity change, negative = cytotoxicity, usual class: cytotoxic. H1299-neo p53 null cells, ATP luminescence, 24 h, 32C;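 further: potency means the concentration at half of the fitted maximal effect; 0% = DMSO only and -100% = full killing by 100 µM tamoxifen; nearly all actives have a fitted effect of over 55% in size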
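H1299-neo (p53-null) cells, 600/well, were pre-incubated overnight at 37C, then exposed to compounds at up to 46 uM for 24 hr at 32C. Viability was measured as ATP content by luminescence, and AC50 values came from Hill fits.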
GALC G270D act: A Novel Cell-Based Assay to Identify Small Molecules for B -Galactocerebrosidase | 0.1% of 45,000 active | 145M-Twi-hGALC-G270D cells (Twitcher mouse brain line with human GALC G270D), HMU-beta-Gal fluorescence, 48 h | P54803 | Potency, µM (doses to about 57.5 µM), hits mostly activators; further: potency means the concentration at half of the fitted maximal effect; 0% is about no effect; nearly all actives have a fitted effect of over 65% in size
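Brain-derived Twitcher mouse 145M-Twi cells stably expressing human GALC-G270D or wild-type GALC, treated live, then residual GALC activity read by fluorescence of HMU-b-Gal substrate (0.1 mM final) in citrate-phosphate buffer pH 5.2 with sodium taurocholate. Signal increase indicates enhancement.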
p53null 39C tox: qHTS Screen for Compounds that Selectively Target Cancer Cells with p53 Mutations: Cytotoxicity of p53 Null Cells at the Nonpermissive Temperature; 0.97% of 55,000 active; Potency, µM (doses to about 46.1 µM), inactives show at the top dose activity, negative = cell killing, most hits filed as cytotoxic; H1299 p53-null (neo) cells, 39C, ATPlite viability, 24 h;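 further: potency means the concentration at half of the fitted maximal effect; 0% = DMSO only and -100% = full killing by 100 µM tamoxifen; nearly all actives have a fitted effect of over 50% in size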
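Temperature-shift cytotoxicity format: compound titrations on p53-null or A138V-expressing H1299 cells held 24 hr at 39C, cell ATP then measured, AC50 from Hill model.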
SKOV3 invasion: Primary qHTS assay for Inhibitors of ovarian cancer metastasis using an organotypic tumor microenvironment (TME) model; SKOV3ip1-GFP adhesion/invasion on 3D omental model, fluorescence; Potency, µM (highest dose often 45.8 µM), inactives show top-dose activity change, negative = inhibition, hits mostly inhibitors; 0.1% of 46,000 active;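 further: potency means the concentration at half of the fitted maximal effect; plate controls were DMSO wells for no effect and tomatine positive control wells for full effect; nearly all actives have a fitted effect of over 65% in size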
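Primary human omental fibroblast/mesothelial 3D culture pre-formed 48 h. SKOV3ip1-GFP cells added with compounds (0.36-46 umol/L), incubated 2 h RT/16 h 37 C, fixed; GFP cells quantified at 488/509 nm.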
NTMT1 inhibitor: Primary qHTS for Inhibitors of N-terminal methyltransferase 1 (NTMT1): MTaseGlo Assay; NTMT1 MTase-Glo SAH luminescence, purified enzyme; Potency, µM (top dose mostly 114 µM), for the others: at the highest dose activity change, negative = inhibition, most hits filed as inhibitors; 2.5% of 59,000 active; AID 1645870, 2021;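 further: potency means the concentration at half of the fitted maximal effect; plate controls were DMSO vehicle for no effect and no enzyme for full effect; nearly all actives have a fitted effect of over 65% in size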
Target sequence (Q9BV86 whole entry, looked up): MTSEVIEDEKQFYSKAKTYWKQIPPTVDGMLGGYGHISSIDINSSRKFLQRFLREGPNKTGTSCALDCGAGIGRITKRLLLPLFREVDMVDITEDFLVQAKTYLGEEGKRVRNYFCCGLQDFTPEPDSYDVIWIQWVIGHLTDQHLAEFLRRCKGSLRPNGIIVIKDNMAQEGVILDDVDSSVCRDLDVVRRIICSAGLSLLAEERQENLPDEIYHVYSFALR
An asterisk follows results filed as active; i = inactive; ? = inconclusive; . = no result shown; ! = a repeat was not active; [ ] = another dose, or the depositor's remark. Compounds with a hit are over-represented: about 4% of the library has one in this group of screens. Unless noted, the call rests on the fitted dose curve; in most records, active means well fitted curve in the direction sought with a large enough effect; inconclusive means small, poorly fitted or top-dose-only effect, or another doubt; inactive means no such curve, though single readings can be large; an effect the other way counts as inactive or inconclusive.

SMILES	GPR32 ag	p53null 32C tox	GALC G270D act	p53null 39C tox	SKOV3 invasion	NTMT1 inhibitor
C[C@@H]1CCC2[C@@H](C)C(=O)OC3O[C@@]4(C)CCC1[C@]32OO4 (some centres undefined)	.	.	.	.	.	1%[57.5 µM]
COc1ccc(OCC(=O)N2CCN(Cc3cc(=O)n4nc(-c5ccc(OC)cc5)sc4n3)CC2)cc1	-1	-3%	i	-13%	-2%	-2%
Fc1cc(F)c2c(c1)[C@H]1C=CC[C@H]1C(c1cccnc1)N2 (some centres undefined)	.	.	.	.	.	4%[57.5 µM]
CC(=O)OC1(c2ccccc2)CCN(CCc2ccccc2)CC1	85*	.	i	.	.	-7%
CC(C)(c1ccc(O)cc1)c1ccc(O)cc1	64*	.	i	.	.	-4%
COc1cc2[nH]c(=O)n(CCCCCC(=O)N3CCN(c4cccc(C(F)(F)F)c4)CC3)c(=O)c2cc1OC	63*	?	i	?	-8%	0%
COc1ccc(-c2cc(=O)c3cc(OCC(=O)OC(C)C)ccc3o2)cc1	-5	3.2µM*	i	5µM*	1%	-4%
CN(C)C(=S)SSC(=S)N(C)C	-2	.	i	.	.	7.9µM*
CC(C)(C)CC(C)(C)c1ccc(O)cc1	116*!	.	i	.	.	?
Oc1cccc2cc(N3CCNCC3)cnc12	.	.	.	.	.	0%
CCC(OC(C)=O)C(CC(C)NC)(c1ccccc1)c1ccccc1 (centres undefined)	85*	.	i	.	.	13%
O=C1C(I)=CC(=C(c2cc(I)c(O)c(I)c2)c2ccccc2C(=O)O)C=C1I	-13	.	i	.	.	14µM*
CCOc1ccc(CCNC(=O)c2cc3cnccc3n2Cc2cccc(C)c2)cc1OCC	.	.	.	.	.	-16%[57.5 µM]
COc1ccc2c(c1)/C(=C/c1cnc[nH]1)C(=O)N2	-10	.	.	.	.	40µM*
COc1ccc(OCCn2c(NC(=O)c3ccc(OC)cc3)nc3ccccc32)cc1	63*	?	i	-13%	?	6%
O=C(Nc1ccc(Br)cc1)c1cc(Br)cc(Br)c1O	82*	.	i	.	.	30%[57.5 µM]
CC1(C)C(=O)N(c2ccc(C#N)c(C(F)(F)F)c2)C(=S)N1Cc1ccc(-c2cn[nH]n2)cc1	.	.	.	.	.	25%
C[C@@H]1CN(Cc2ccc(F)cc2)CCN1C(=O)COc1ccc(Cl)cc1NC(N)=O	.	.	.	.	.	5%[57.5 µM]
CCOC(=O)C1(CCc2ccccc2)CCN(Cc2ccc(NC(C)=O)cc2)CC1	.	.	.	.	.	2%[57.5 µM]
C[C@@H]1O[C@@H](O[C@H]2C[C@@H](O)[C@]3(CO)[C@H]4[C@H](O)C[C@]5(C)[C@@H](C6=CC(=O)OC6)CC[C@]5(O)[C@@H]4CC[C@]3(O)C2)[C@H](O)[C@H](O)[C@H]1O	65*!	.	i	.	-29%	10%
CC(C)(C)c1ccc(C(=O)Nc2ccc3nc(SCC(=O)N4CCCC4)sc3c2)cc1	25	20µM*	i	?	i	-6%
COC(=O)[C@@]12OC[C@]34[C@H]([C@@H](O)[C@@H]1O)[C@@]1(C)CC(=O)C(O)=C(C)[C@@H]1C[C@H]3OC(=O)[C@H](OC(=O)/C=C(\C)C(C)C)[C@@H]24	.	.	.	.	.	17%
O=c1c(O)c(-c2ccc(O)c(O)c2)oc2cc(O)cc(O)c12	109*!	.	i	.	-6%	?
CCCOc1ccc(C2SCC(=O)Nc3c2c(C)nn3-c2cccc(C)c2)cc1OC (centres undefined)	-5	-3%	i	25µM*	i	?
CCCCOc1ccc(C(=O)NCCc2csc(-c3ccc(OC)cc3)n2)cc1	-2	48%	i	13%	i	4%
SMILES	GPR32 ag	p53null 32C tox	GALC G270D act	p53null 39C tox	SKOV3 invasion	NTMT1 inhibitor
O=C(N1CCCCC1Cc1ccccc1)n1cc(-c2ccc(-c3ccccc3)cc2)nn1 (centres undefined)	.	.	.	.	.	5%[57.5 µM]
CC[C@@H](C)[C@H]1C(=O)O[C@H](C(C)C)C(=O)N(C)[C@@H]([C@@H](C)CC)C(=O)O[C@H](C(C)C)C(=O)N(C)[C@@H]([C@H](C)CC)C(=O)O[C@H](C(C)C)C(=O)N1C	.	.	.	.	.	5%[12.6 µM]
COc1cc(O)c2c(c1)CCC[C@@H](O)[C@H](O)C(=O)/C=C\C[C@H](C)OC2=O	.	.	.	.	.	10µM*
COC1CC(O[C@H]2CC[C@]3(C=O)C4CC[C@]5(C)[C@@H](C6=CC(=O)OC6)CC[C@]5(O)[C@@H]4CC[C@@H]3C2)OC(C)C1O[C@@H]1O[C@H](CO)[C@@H](O[C@@H]2O[C@H](CO)[C@@H](O)[C@H](O)[C@H]2O)[C@H](O)[C@H]1O (some centres undefined)	.	.	.	.	.	-5%[12.6 µM]
Oc1ccc([C@H]2CNCc3c2ccc(O)c3O)cc1O	-6	.	i	.	.	2.8µM*
O=C(CBr)Nc1ccc(Cl)cc1C(=O)c1ccccc1F	-7	.	i	.	.	14µM*
CC1CCCC(O)CC(=O)Cc2cc(O)cc(O)c2C(=O)O1 (centres undefined)	.	.	.	.	.	-15%[29.8 µM]
O=C(Nc1ccc(Br)cc1C(=O)c1ccccc1Cl)c1ccccc1F	-3	1%	i	24%	-6%	-18%
O=C(CCc1nc(C2=CCN(Cc3cccc(Cl)c3)CC2)no1)Nc1ccccc1F	70*	-1%	i	10%	-3%	-9%
CC12CCC3C(C1)c1c(cc(O)c(C(=O)c4ccccc4)c1OC3(C)C)O2 (centres undefined)	.	.	.	.	.	3%[29.8 µM]
CCOC(=O)N1CCN(c2ncc3c(n2)CC(c2ccccc2O)CC3=O)CC1 (centres undefined)	76*	-8%	i	-10%	2%	-23%
O=C(Nc1ccc(Br)cc1C(=O)c1ccccc1)c1ccccc1	-9	-6%	i	3%	13%	4%
Cc1ccc2oc(-c3ccc(Cl)cc3)c(O)c(=O)c2c1	19	-28%	i	?	2%	7%
Cc1ccc(Cl)cc1Nc1nn2c(=O)c3ccc(C(=O)NCc4cccs4)cc3nc2s1	29	?	i	29%	-7%	79µM*
C[C@H](N)[C@H](O)c1ccc(O)c(O)c1	7	.	i	.	.	20µM*
